# Bioassay records as filed in PubChem.
# DT40 TDP1 CPT: growth inhibition of DT40 Tdp1-/-;hTDP1 cells with camptothecin (screen for TDP1 inhibitors). chicken DT40 Tdp1-/-;hTDP1 cells + 20 nM CPT, ATP luminescence, 48 h. Potency, µM (doses to about 46.2 µM), for inactives: at the highest dose activity change, negative = growth inhibition, hits mostly inhibitors. hit rate 12% among 420,000. AID 686979; also: potency is read from the fitted curve at half-maximal effect; % is scaled to controls: 0 for no effect and ±100 for the full control effect; nearly all actives have a fitted effect of over 55% in size
#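 Chicken DT40 Tdp1-/- cells stably complemented with human TDP1 were seeded at 400 cells/well in medium containing 20 nM camptothecin, exposed to pin-transferred compounds, and grown at 37 °C for at least 48 hr. Viability was read as ATP luminescence.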
# TDP1 cell noCPT: qHTS for Inhibitors of human tyrosyl-DNA phosphodiesterase 1 (TDP1): qHTS in cells in absence of CPT; hit rate 15% among 420,000; Potency, µM (titrated, usually from 46.2 µM), inactives show at the highest dose activity change, negative = growth inhibition, actives largely listed as inhibitors; AID 686978, 2013; DT40 Tdp1-/- hTDP1 cells, no CPT, ATP luminescence, 48 h; also: potency is read from the fitted curve at half-maximal effect; % is scaled to controls: 0 for no effect and ±100 for the full control effect; nearly all actives have a fitted effect of over 55% in size
#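 Cells were dispensed at 400 per well, compounds added by pin tool, plates incubated ≥48 hr at 37 °C, then CellTiter-Glo added for 30 min at room temperature before luminescence reading. Line: DT40 Tdp1-/- complemented with hTDP1; camptothecin omitted.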
# TGFb inhibitor: blocks TGF-b signaling; AID 588855; HepG2 CAGA-GFP TGF-b/SMAD3 reporter, GFP fluorescence, 18 h; TGF-beta stimulated, 500 pg/mL final; hit rate 1.2% among 410,000; Potency, µM (top dose mostly 46.1 µM), for the others: at the top dose activity, negative = inhibition, most hits filed as inhibitors; also: potency is read from the fitted curve at half-maximal effect; % is scaled to controls: 0 for no effect and ±100 for the full control effect; nearly all actives have a fitted effect of over 65% in size
#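 Inhibition of TGF-beta-driven CAGA-GFP reporter expression in HEPG2 cells is measured by cellular GFP fluorescence after 18 h stimulation with 500 pg/mL recombinant TGF-beta in 1% FBS medium at 37 degrees C.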
# HepG2 viability: kills HepG2 cells in TGF-b inhibitor counter-screen; HepG2 CAGA-GFP viability, ATP luminescence, 18 h; Potency, µM (titrated, usually from 46.1 µM), inactives show top-dose activity change, negative = cytotoxicity, hits mostly cytotoxic; hit rate 0.76% among 410,000; AID 588856; also: potency is read from the fitted curve at half-maximal effect
#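 CellTiter-Glo luminescence gave cytotoxicity after 18 hours at 37 degrees C. The cells were HepG2 CAGA-GFP in 1% FBS DMEM, stimulated with 500 pg/mL TGF-beta after compound addition. %Activity was normalised to no-cell wells (complete cell-killing) and DMSO (no toxicity), and curves were fitted and classified.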
# IL1B secr inh: blocks inflammasome-driven IL-1 beta release; hit rate 4.7% among 360,000; THP-1 LPS/ATP IL-1B secretion, AlphaLISA, 16 h; active compounds read low; activity change, % at 57.5 µM; in the data active = activity change below about -50%; inconclusive = mostly about -30% to -49%; also: % is scaled to controls: 0 for no effect and ±100 for the full control effect
#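 Secreted IL-1B measured by AlphaLISA bead assay after 16 h compound exposure of THP-1 cells; compounds (final up to 57.5 uM) added 1 h before LPS (250 ng/mL) and ATP (1.25 mM) stimulation; lower signal means less secretion.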
# TDP1 block: blocks human tyrosyl-DNA phosphodiesterase 1; Q9NUW8; recombinant TDP1, AlphaScreen DNA substrate cleavage; Potency, µM (highest dose often 130 µM), for inactives: at the highest dose activity change, negative = inhibition, actives largely listed as inhibitors; hit rate 0.28% among 350,000; AID 485290; also: potency is read from the fitted curve at half-maximal effect; % is scaled to controls: 0 for no effect and ±100 for the full control effect; nearly all actives have a fitted effect of over 40% in size
# Target sequence (Q9NUW8 whole entry, looked up): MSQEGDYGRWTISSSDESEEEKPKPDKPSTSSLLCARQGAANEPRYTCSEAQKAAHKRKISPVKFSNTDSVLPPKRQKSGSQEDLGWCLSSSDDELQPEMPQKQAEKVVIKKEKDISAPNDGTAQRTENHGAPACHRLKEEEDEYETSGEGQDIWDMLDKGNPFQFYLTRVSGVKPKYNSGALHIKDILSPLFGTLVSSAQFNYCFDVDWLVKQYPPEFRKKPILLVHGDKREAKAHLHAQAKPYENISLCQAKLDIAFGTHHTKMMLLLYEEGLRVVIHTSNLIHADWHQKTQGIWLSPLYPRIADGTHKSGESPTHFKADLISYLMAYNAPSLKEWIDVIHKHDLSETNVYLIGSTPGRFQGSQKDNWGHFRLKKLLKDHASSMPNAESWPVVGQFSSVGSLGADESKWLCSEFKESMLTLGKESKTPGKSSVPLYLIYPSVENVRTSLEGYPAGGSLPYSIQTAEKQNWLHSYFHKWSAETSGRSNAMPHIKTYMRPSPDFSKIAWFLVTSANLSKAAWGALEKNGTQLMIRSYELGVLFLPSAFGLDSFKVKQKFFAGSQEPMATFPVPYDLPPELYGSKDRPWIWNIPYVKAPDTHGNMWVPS
#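 Here, a 5' biotin and 3' phosphotyrosine-FITC DNA oligonucleotide reports Tdp1 activity: intact substrate bridges AlphaScreen beads, while cleavage leaves a 3' phosphate and drops signal. All incubations at room temperature.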
# Numbers without * were called inactive; u = inconclusive; x = no result shown; [ ] = remark or other dose. Only some compounds are listed: those with a hit (about 19% of all), similar ones and a draw of the others. Unless noted, calls follow the shape of the dose curve; as a rule, active = well fitted curve in the direction sought with a large enough effect; inconclusive = small, poorly fitted or top-dose-only effect, or another doubt; inactive = no such curve, though single readings can be large; an effect the other way counts as inactive or inconclusive.
SMILES,DT40 TDP1 CPT,TDP1 cell noCPT,TGFb inhibitor,HepG2 viability,IL1B secr inh,TDP1 block
CN(C)S(=O)(=O)c1cccc(NC(=O)c2ccncc2)c1,-20%,u,1%,-4%,6,6%
Cc1ccc(-c2cc(NC(=O)COc3ccc(Cl)cc3C)on2)cc1,-12%,-22%,-3%,-28%,x,7%
CCOC(=O)N1CCN(C(=O)c2sc3nc(-c4ccc(F)cc4)cn3c2C)CC1,u,u,11%,11%,-24,1%
CC(=O)c1c(C)[nH]c(C(=O)OCCCCN2C(=O)c3ccccc3C2=O)c1C,8.2µM*,4.1µM*,-3%,-20%,17,1%
O=C(NN=Cc1c(O)ccc2ccccc12)c1ccncc1,4.6µM*,3.7µM*,u,-10%,91,x
CCc1cccc(C)c1Nc1c(-c2ccc(N(C)C)cc2)nc2cnccn12,u,23µM*,16µM*,16µM*,x,15%
COc1cccc(C2=CC(c3cc(OC)ccc3OC)n3nnnc3N2)c1 (stereo not drawn),7.3µM*,6.5µM*,u,-2%,-77*,3%
Clc1ccc(OCc2nc3ccccc3[nH]2)cc1,4%,u,14%,0%,-51*,x
CCCn1c(N)c(N2CCCCC2)c(=O)n(CC(=O)Nc2cccc(S(=O)(=O)N(C)C)c2)c1=O,-28%,16%,-2%,-3%,-2,0%
O=C1N(Cc2ccccc2)c2ccccc2C1(O)c1c[nH]c2ccccc12 (stereo not drawn),-17%,-30%,-21%,-50%,x,5%
CC1C(=O)Nc2ccc(S(=O)(=O)N3CCCCC3)cc2NC1=O (stereo not drawn),-13%,u,-2%,-2%,x,11%
COC1=C(N)C(=O)c2nc(-c3nc(C(=O)O)c(C)c(-c4ccc(OC)c(OC)c4O)c3N)ccc2C1=O,0.041µM*,0.1µM*,0.28µM*,-86%,-106*,-3%
COC(=O)c1ccc(NC2=CC(=O)CC(C)(C)C2)cc1,23µM*,23µM*,0%,-49%,u,2%
O=C(Nc1nccs1)c1ccc(-c2ccc(F)c(Cl)c2)o1,u,u,-25%,-32%,-18,0%
COc1ccccc1N1C(=O)CC(Sc2nc(C)cc(C)n2)C1=O (stereo not drawn),-6%,0%,-1%,1%,19,2%
Cc1ccc(S(=O)(=O)Nc2ccc(O)c3cccnc23)cc1,2.9µM*,6.5µM*,u,-161%,74,u
Cc1ccccc1OCC(O)Cn1c(NCc2ccco2)nc2c1c(=O)n(C)c(=O)n2C (stereo not drawn),12µM*,10µM*,u,-7%,19,-4%
Cc1cc(C)c(OCC(=O)Nc2cccc(-c3nc4ncccc4o3)c2)c(Br)c1,u,u,15%,-2%,x,x
CCOCCCn1c(=N)c(S(=O)(=O)c2ccccc2)cc2c(=O)n3cc(C)ccc3nc21,u,16µM*,33%,-8%,21,1%
O=C(C1CCCCN1S(=O)(=O)c1ccccc1)N1CCCCC1 (stereo not drawn),u,16µM*,-1%,6%,21,2%
O=C(CCCn1c(=O)c2cccn2c2ccccc21)Nc1cc(C(F)(F)F)ccc1Cl,u,u,0%,-36%,x,3%
Cc1cccc(NC(=O)C2CCCN(c3nnc(-n4c(C)ccc4C)s3)C2)c1C (stereo not drawn),15µM*,15µM*,x,-22%,x,8%
Cc1ccc(CNC(=O)Cn2ncc3c(C)n(Cc4ccc(Cl)cc4)c(C)c3c2=O)cc1,u,u,-4%,-65%,x,-3%
